Bioassay records: PubChem, several laboratories
Rtt109 HAT inh: blocks Candida albicans Rtt109/Vps75 acetyltransferase activity. Q5AAJ8. purified Rtt109/Vps75, ThioGlo CoA-SH fluorescence, 4 h. inhibition, % at 34.9 µM. 330,000 compounds, 0.16% hits. AID 540336;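 active = inhibition of at least 50% in every replicate; inconclusive = best replicate reaches 50% inhibition but some replicates fall short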
Target sequence (Q5AAJ8 whole entry, looked up): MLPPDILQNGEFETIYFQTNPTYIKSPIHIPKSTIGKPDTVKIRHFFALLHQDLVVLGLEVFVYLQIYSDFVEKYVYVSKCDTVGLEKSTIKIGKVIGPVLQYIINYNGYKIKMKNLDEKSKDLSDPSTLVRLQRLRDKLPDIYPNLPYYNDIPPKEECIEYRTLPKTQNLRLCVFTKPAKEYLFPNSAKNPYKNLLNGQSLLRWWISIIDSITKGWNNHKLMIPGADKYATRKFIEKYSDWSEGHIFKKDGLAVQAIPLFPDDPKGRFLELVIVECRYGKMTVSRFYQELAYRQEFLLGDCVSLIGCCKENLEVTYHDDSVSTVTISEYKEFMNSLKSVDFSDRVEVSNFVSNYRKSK
ALR H2O2 inh: blocks human ALR sulfhydryl oxidase activity | P55789 | purified ALR, DTT oxidation, H2O2 HRP-luminol luminescence | inhibition, % (concentration not given with the values) | 290,000 compounds, 3.8% hits | AID 485317;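 active = mean replicate inhibition above about 79%, with every replicate also reaching it, limit read from the data; inconclusive = only one of the two criteria met; inactive = mean below limit and not every replicate reaching it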
LANA-H2A inh: blocks KSHV LANA binding to histone H2A/H2B; 320,000 compounds, 0.6% hits; AID 2629; cell-free LANA-H2A/H2B peptide, fluorescence polarization; Q9QR71; inhibition, % (test concentration not listed); in the data active = inhibition mostly above about 10%, no sharp cut-off; inactive = mostly below about 6.7%
ABHD5 PLIN5 PPI: blocks binding of human ABHD5 to perilipin-5. Split G. princeps luciferase complementation, luminescence, 4 h. inhibition, % at 4 µM. 360,000 compounds, 0.78% hits. Q00G26+Q8WTS1;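 active = inhibition above the mean inhibition across every tested compound plus 3 SD, cut at about 22% in these data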
rCAG RNA binder: molecules binding r(CAG) RNA repeats. r(CAG) RNA repeat, TO-PRO-1 dye displacement fluorescence. inhibition, % at 3 µM. 370,000 compounds, 1.3% hits;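 active = inhibition above the plate cutoff, the mean of all test compounds on that plate plus 3 SD, cut at about 35% in these data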;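 note: higher means more dye released from RNA so lower well fluorescence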
PRMT1 FP inh: inhibitors of human PRMT1; 370,000 compounds, 1.3% hits; inhibition, % at 2.79 µM; recombinant PRMT1, activity-based probe fluorescence polarization; Q99873; AID 652257;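 active = inhibition above about 21% made by adding two undisclosed values, limit read from the data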
Target sequence (Q99873 whole entry, looked up): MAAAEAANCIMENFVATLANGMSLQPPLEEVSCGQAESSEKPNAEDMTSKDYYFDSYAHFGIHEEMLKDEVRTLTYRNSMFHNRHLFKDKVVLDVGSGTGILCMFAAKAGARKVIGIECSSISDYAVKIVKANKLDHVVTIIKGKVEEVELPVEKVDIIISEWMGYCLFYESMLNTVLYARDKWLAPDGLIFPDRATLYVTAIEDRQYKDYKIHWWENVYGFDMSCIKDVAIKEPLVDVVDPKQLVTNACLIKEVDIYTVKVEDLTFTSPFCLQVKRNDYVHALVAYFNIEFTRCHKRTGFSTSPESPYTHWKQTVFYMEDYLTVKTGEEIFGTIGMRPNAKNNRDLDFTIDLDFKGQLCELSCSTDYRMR
rCAG bind conf: r(CAG) RNA repeat binding, confirmation. shares compounds with rCAG RNA binder. TO-PRO-1 dye displacement fluorescence. inhibition, % at 3 µM. 4,300 compounds, 70% hits. AID 652065;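 active = inhibition above a per-plate cutoff, the mean inhibition of sample wells plus 3 SD, cut at about 35% in these data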;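 note: loss of TO-PRO-1 fluorescence as compound displaces dye from 1x1 AA loop RNA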
dCAG dye counter: counter-screen for rCAG RNA binders: DNA CAG dye complex inhibitors; shares compounds with rCAG RNA binder; d(CAG) DNA oligo TO-PRO-1 dye displacement, fluorescence; inhibition, % at 3 µM; 4,300 compounds, 94% hits; AID 652068;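 active = inhibition above its plate's cutoff, the mean test-well inhibition plus 3 SD, cut at about 4.8% in these data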;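 note: hits displace the dye from DNA and so lower well fluorescence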
Each line names hits and unclear results; the compound was inactive in the other large screens (follow-up assays come after a bar, where shown). A selection: hits, their analogues and other compounds. The true share with any hit is near 5.9%.

CC(=O)OCCCN1C(=O)CCC12CCC(C)CC2 (stereo not drawn)	none (no result: Rtt109 HAT inh, ALR H2O2 inh, LANA-H2A inh, ABHD5 PLIN5 PPI)
O=C(O)/C=C/c1ccc(S(=O)(=O)Nc2ccc(OCc3ccccc3)cc2)cc1	rCAG RNA binder 52 | rCAG bind conf inactive | dCAG dye counter 6.8
CC(=O)Nc1ccc(/C=C/c2ccc3cccc([N+](=O)[O-])c3n2)cc1	none
Cc1cc(Br)cn2c(Cc3ccccc3C(F)(F)F)c(-c3ccccc3)nc12	none (no result: Rtt109 HAT inh, ALR H2O2 inh, LANA-H2A inh)
Cc1cc(C)cc(Nc2nc3ccccc3c(=O)[nH]2)c1	rCAG RNA binder 41 (no result: ALR H2O2 inh) | rCAG bind conf inactive | dCAG dye counter 16
Cc1ccc(S(=O)(=O)N2[C@@H](c3ccccc3)C(C(=O)O)=CC[C@H]2c2ccc(Cl)c(Cl)c2)cc1	rCAG RNA binder 61 | rCAG bind conf 81 | dCAG dye counter 48
COc1cc(OC)cc(C(=O)Nc2ccc(S(=O)(=O)Nc3cnc4ccccc4n3)cc2)c1	rCAG RNA binder 64 (no result: Rtt109 HAT inh) | rCAG bind conf 59 | dCAG dye counter 15
COC(=O)Cc1c([C@H](C)[C@@H](OC)c2ccccc2Br)nnn1Cc1ccccc1	none (no result: Rtt109 HAT inh, ALR H2O2 inh, LANA-H2A inh, ABHD5 PLIN5 PPI)
COc1cccc(/C=C2\Oc3cc(OCC(=O)N4CCC[C@H]4C(=O)O)ccc3C2=O)c1	ALR H2O2 inh inconclusive, rCAG RNA binder 37 | rCAG bind conf 44 | dCAG dye counter 13
Cc1cc(NC(=S)N(Cc2ccc(Br)cc2)Cc2ccc(C(=O)O)cc2)ccc1Cl	rCAG RNA binder 75.1 | rCAG bind conf 82.1 | dCAG dye counter 48.2
COc1cc(NS(=O)(=O)c2ccc(NC(C)=O)cc2)nc(OC)n1	none
COc1cccc2sc(N(CCN(C)C)C(=O)/C=C/c3cccs3)nc12	none
COc1cccc(C(=O)N[C@@H](Cc2cccnc2)C(=O)N2CCC[C@H]2C(=O)NCc2ccccc2)c1	none (no result: Rtt109 HAT inh, ALR H2O2 inh, LANA-H2A inh, ABHD5 PLIN5 PPI)
COc1ccc(OC)c(S(=O)(=O)Nc2ccccc2C)c1	none
CC(C)(C)C(=O)NC1=NN(c2c(Cl)cc(Cl)cc2Cl)C(=O)C1	rCAG RNA binder 43.7 | rCAG bind conf inactive | dCAG dye counter inactive
CCOC(=O)c1sc(N2N=C(C)/C(=C\c3ccc(OCC(=O)OC)cc3)C2=O)nc1C	rCAG RNA binder 52 (no result: ALR H2O2 inh, LANA-H2A inh) | rCAG bind conf 45 | dCAG dye counter 10
CCOc1cc(/C=C(/NC(C)=O)C(=O)O)cc(Cl)c1OCc1ccc(Br)cc1	rCAG RNA binder 43.4 | rCAG bind conf inactive | dCAG dye counter 6.7
COc1cccc(C(=O)Nc2cccc(C(=O)NC3=NN(c4c(Cl)cc(Cl)cc4Cl)C(=O)C3)c2)c1	rCAG RNA binder 55.7 (no result: Rtt109 HAT inh, ALR H2O2 inh) | rCAG bind conf 48.4 | dCAG dye counter 17.2
COc1ccc(CN2C(=O)C(Cc3ccccc3)Nc3ncnc(N4CCc5ccccc5C4)c32)cc1 (stereo not drawn)	none (no result: Rtt109 HAT inh, ABHD5 PLIN5 PPI, rCAG RNA binder, PRMT1 FP inh)
O=C(c1cccc(S(=O)(=O)Nc2ccccc2Cl)c1)N1CCN(c2ccccc2O)CC1	rCAG RNA binder 41 | rCAG bind conf inactive | dCAG dye counter 9.3
O=C(Nc1ccc2c(c1)OCO2)C1Cc2c(-c3ccc4c(c3)OCO4)ccnc2O1 (stereo not drawn)	none (no result: Rtt109 HAT inh, ALR H2O2 inh, LANA-H2A inh)
Cc1cccc(Oc2ccccc2N)c1	none (no result: rCAG RNA binder, PRMT1 FP inh)
CCC(CO)Nc1cccc2c1S(=O)(=O)N(Cc1cn(Cc3cccc(F)c3)nn1)Cc1ccccc1O2 (stereo not drawn)	none (no result: Rtt109 HAT inh, ALR H2O2 inh, LANA-H2A inh, ABHD5 PLIN5 PPI)
CCCC(=O)N1CCC(C(=O)NC2CCCc3ccccc32)CC1 (stereo not drawn)	none (no result: Rtt109 HAT inh, ALR H2O2 inh, LANA-H2A inh, ABHD5 PLIN5 PPI)
CCN1C(=O)/C(=C/c2ccc(OCc3ccc(C(=O)O)cc3)c(Cl)c2)NC1=S	rCAG RNA binder 57 | rCAG bind conf 51 | dCAG dye counter 16
CN1CCN(CCn2c(=S)[nH]c3ccccc3c2=O)CC1	none
CC(OC(=O)c1ccc(NS(=O)(=O)c2ccc3[nH]c(=O)[nH]c3c2)cc1)C(=O)Nc1ccc(Cl)cc1 (stereo not drawn)	rCAG RNA binder 43 | rCAG bind conf inactive | dCAG dye counter 13
Cc1ccc(S(=O)(=O)Nc2nc(C)c(NC(=O)Nc3ccc(Cl)cc3Cl)s2)cc1	rCAG RNA binder 62 | rCAG bind conf 59 | dCAG dye counter 24
O=C(Cc1c(C(=O)O)[nH]c2ccc(Cl)cc12)Nc1ccc2c(c1)OCCO2	rCAG RNA binder 49.7 | rCAG bind conf 41.8 | dCAG dye counter 8.4
CNC(=S)NNC(=O)c1cn(C)nc1C	none
COc1ccc(C(=O)NC(=S)Nc2ccc(S(=O)(=O)Nc3cc(C)on3)cc2)cc1OC	rCAG RNA binder 35 | rCAG bind conf 36 | dCAG dye counter 6.5
CC(=O)Nc1ccc(NC(=O)COC(=O)CCc2nc3ccccc3s2)cc1	none
COc1cccc(C2C(C(=O)Nc3ccccc3)=C(C)N=c3s/c(=C/c4ccc(OCC(=O)O)cc4)c(=O)n32)c1 (stereo not drawn)	ALR H2O2 inh 97, rCAG RNA binder 72, PRMT1 FP inh 30 | rCAG bind conf 82 | dCAG dye counter 50
COc1cc(/C=C(/C#N)c2ccc(F)cc2)ccc1OCc1ccc(C(=O)O)o1	ALR H2O2 inh 97.5, rCAG RNA binder 52.0 (no result: Rtt109 HAT inh) | rCAG bind conf 45.5 | dCAG dye counter 10.2
CCCCN(C(=O)COC(=O)C1(c2ccccc2)CC1)c1c(N)n(CCC)c(=O)[nH]c1=O	none (no result: Rtt109 HAT inh, ALR H2O2 inh, LANA-H2A inh)
Fc1cccc(Cc2c(-c3ccc(Cl)cc3)nc3ccc(Br)cn23)c1	rCAG RNA binder 49 (no result: Rtt109 HAT inh, ALR H2O2 inh, LANA-H2A inh) | rCAG bind conf inactive | dCAG dye counter 4.6
Cc1ccc(Cc2cnc(N3C(=N)SC(c4ccccc4)C3=O)s2)cc1 (stereo not drawn)	rCAG RNA binder 64.3 | rCAG bind conf 68.9 | dCAG dye counter 23.2
CCOc1ccc(S(=O)(=O)N(CC(=O)N/N=C/c2ccc(-c3ccc([N+](=O)[O-])cc3)o2)c2ccccc2)cc1	none
O=C(O)CCN1C(=O)c2ccc(NC(=O)c3ccco3)cc2C1=O	none
CCOC(=O)C1=CCC(c2ccccc2C)N(S(=O)(=O)c2ccc(C)cc2)C1 (stereo not drawn)	none (no result: Rtt109 HAT inh, ALR H2O2 inh, LANA-H2A inh)
O=C(Nc1ccc(C(=O)O)cc1)/C(=C\c1ccco1)NC(=O)c1ccccc1	none
CCCS(=O)(=O)c1c(S(=O)(=O)CCC)c2c(N)cccn2c1C(=O)c1ccc(Br)cc1	rCAG RNA binder 52.2 | rCAG bind conf inactive | dCAG dye counter 11.2
